In all, about 350,000 compounds went through this assay and about 31,000 (8.9%) were called active. About 15% were inconclusive and are not listed. For the sample, actives were picked, then their nearest neighbours and some compounds at random. Values without a mark were called inactive. Calls follow the shape of the dose curve; as a rule, active = well fitted inhibition curve with a large enough effect; inconclusive = small, poorly fitted or top-dose-only effect; inactive = no such curve, though single readings can be large or run the other way.
Biological target: Histone-lysine N-methyltransferase EHMT2 (Homo sapiens) (UniProt Q96KQ7)
Experiment: qHTS Assay for Inhibitors of Histone Lysine Methyltransferase G9a; also: nearly all actives have a fitted effect of over 75% in size
Conditions: G9a H3K9 monomethylation, AlphaScreen, 2 h; series mostly up to 59 µM; activity, negative = inhibition: at the top concentration
Summary of the method: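 Using a bead-based AlphaScreen, monomethylated H3K9 product from 2 h room-temperature reactions (G9a 20 nM, peptide 500 nM, SAM 20 uM) was detected with 0.5 ug/mL rabbit anti-H3K9me1 antibody.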
% is scaled to controls: 0 for no effect and ±100 for the full control effect; potency is read from the fitted curve at half-maximal effect.

Chain of Histone-lysine N-methyltransferase EHMT2 (Homo sapiens) (Q96KQ7 913-1193 limits assumed): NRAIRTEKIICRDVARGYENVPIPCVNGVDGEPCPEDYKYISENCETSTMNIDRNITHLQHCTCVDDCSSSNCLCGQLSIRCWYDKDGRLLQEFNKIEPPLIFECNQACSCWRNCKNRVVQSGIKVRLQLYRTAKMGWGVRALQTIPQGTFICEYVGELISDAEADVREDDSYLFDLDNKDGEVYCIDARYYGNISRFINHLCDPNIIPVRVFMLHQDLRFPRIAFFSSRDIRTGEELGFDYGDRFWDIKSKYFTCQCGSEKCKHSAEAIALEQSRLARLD

SMILES	activity, negative = inhibition	Potency
CC1(c2ccc(Cl)cc2)NC(=O)N(CC(=O)c2ccc3c(c2)OCO3)C1=O (stereo not drawn)	-7.79% [at 102 µM]	–
CN(CC(=O)NCCc1ccc(F)cc1)CC(=O)Nc1ccc(F)c(F)c1F	-24.2% [at 102 µM]	–
Brc1ccc(CSc2ccc(-c3ccco3)nn2)cc1	-9.49% [at 102 µM]	–
CCOc1ccc(NS(=O)(=O)c2ccc(Cl)c(C(=O)N(C)Cc3cccnc3)c2)cc1	9.93% [at 12.7 µM]	–
CC1CN(CCCOc2ccccc2-c2ccccc2)CC(C)O1 (stereo not drawn)	–	8.91 µM (active)
CC(C)CNC(=O)COC(=O)/C=C/c1ccccc1[N+](=O)[O-]	6.78%	–
COc1cc(C)cc(CN2CCC(Cc3ccccc3)CC2)c1O	-9.7% [at 2.33 µM]	–
CCCN1CCN(C(=O)CCCNC(=O)c2ccc(Cl)cc2)CC1	-12.5% [at 102 µM]	–
CN(CC(=O)Nc1cccc(C(F)(F)F)c1)S(=O)(=O)c1cccs1	-7.08%	–
O=C(CN1CCN(CC(=O)Nc2ccc3c(c2)OCO3)CC1)Nc1ccc(F)cc1	-4.1% [at 2.33 µM]	–
COC(=O)c1[nH]c2ccccc2c1NC(=O)CN1CCCc2ccccc21	–	44.7 µM (active)
Cc1ccccc1CNC(=O)CSc1nnc(C)c2c(C)n(-c3ccccc3)nc12	-26.6%	–
CC1CCCCC1NC(=O)CCS(=O)(=O)c1ccc2c(c1)NC(=O)CO2 (stereo not drawn)	-7.89% [at 102 µM]	–
CC(C)C(=O)Nc1ccc(C(=O)NNC(=O)c2cccs2)cc1	61.3%	–
CC1Cc2cc(S(=O)(=O)CCC(=O)Nc3ccc(F)c(Cl)c3)ccc2N1C(=O)C1CC1 (stereo not drawn)	-7.75%	–
CC(=O)N1CCCc2cc(S(=O)(=O)N3CCC(C(=O)NC4CCCCC4)CC3)ccc21	14.6%	–
COc1ccc(S(=O)(=O)N2CCOCC2)cc1NC(=O)COc1ccccc1	–	12.6 µM (active)
CCS(=O)(=O)C1=NSC2=NC(=O)/C(=C\c3cc(C)n(-c4cccc(OC)c4)c3C)C(=N)N21	8.92%	–
Cc1c(C(=O)Nc2cccc(Cl)c2)oc2ccc(S(=O)(=O)N3CCOCC3)cc12	9.55%	–
CCCSc1ncc(Cl)c(C(=O)Nc2sc3c(c2C(=O)NCCOC)CCCC3)n1	-44.5%	–
COc1ccc(NC(=O)C(=O)NCC(c2ccco2)N2CCc3ccccc3C2)cc1 (stereo not drawn)	24.1% [at 2.33 µM]	–

SMILES	activity, negative = inhibition	Potency
CCOCCCNCc1ccc(OCc2ccc(F)cc2)c(OC)c1	–	7.08 µM (active)
COc1ccc(N2CCN(C3CCCCC3NS(=O)(=O)c3ccccc3)CC2)cc1 (stereo not drawn)	–	22.4 µM (active)
Cc1cc(C)cc(OCC(=O)OCC(=O)NC2CCCC2)c1	-28.2% [at 2.33 µM]	–
O=C(Nc1cccc([N+](=O)[O-])c1)Nc1ccc(Cl)cn1	0.0678% [at 102 µM]	–
Cc1nnc(SCC(=O)NNC(=O)c2ccc(Cl)cc2)n1CC1CCCO1 (stereo not drawn)	–	35.5 µM (active)
Nc1ccc(-c2nnc(-c3ccc(-c4ccccc4)cc3)o2)cc1	–	7.08 µM (active)
CN(Cc1ccccc1)c1ncnc2onc(-c3ccc(F)cc3)c12	6.18%	–
Cc1nn(CC(=O)N2CCN(c3cccc(C(F)(F)F)c3)CC2)c(=O)c2cc3sccc3n12	-1.49%	–
Cc1ccc(CN(C(=O)COc2ccc(Cl)cc2C)C2CCS(=O)(=O)C2)o1 (stereo not drawn)	-30%	–
Clc1cc(-c2ccc(/C=N/n3cnnc3)o2)ccc1Br	-7.95%	–
COc1ccc(N2CCN(c3ccc([N+](=O)[O-])nc3)CC2)cc1	-35.1% [at 102 µM]	–
CCc1cccc(C)c1NC(=O)CSc1nnc(-c2ccco2)n1N	11.7% [at 0.501 µM]	–
CCN(CC(=O)Nc1cc(Cl)ccc1C)C(=O)CSCc1ccc(C)cc1	-2.36% [at 2.33 µM]	–
CCCCN(C)CCCNC(=O)CN1N=C(c2ccc(OC)cc2)CCC1=O	-8.59%	–
O=C(Cc1ccccc1)NC(=S)Nc1ccc(N2CCCCC2)cc1	–	7.94 µM (active)
CC(C)OC(=O)C(C#N)c1nc2ccccc2nc1N1CCN(Cc2ccccc2)CC1 (stereo not drawn)	53%	–
COc1ccc(C(=O)O/N=C(\N)Cc2ccc(Cl)cc2Cl)cc1OC	20.9%	–
CC(C)C(=O)Nc1c2c(nn1-c1ccccc1)CSC2	24.7% [at 102 µM]	–
Cc1ccc2cccc(NC(=O)C(C)Oc3ccc(C)c(C)c3)c2n1 (stereo not drawn)	0.0636%	–
COCCNC(=S)N(CCc1c(C)[nH]c2ccc(C)cc12)Cc1cccnc1	–	70.8 µM (active)
Cc1ccc(S(=O)(=O)c2nnn3c2nc(N2CCN(c4ccccc4F)CC2)c2cc(Cl)ccc23)cc1C	7.4%	–

SMILES	activity, negative = inhibition	Potency
CCCC1C(=O)N2C(N(C)C)=Nc3ccc(C)cc3N2C1=O (stereo not drawn)	–	3.55 µM (active)
c1ccc2c(c1)CCc1snnc1-2	-5.46% [at 0.501 µM]	–
CCOc1ccc(S(=O)(=O)N2CCCCC2)cc1NC(=O)CN1CCCC1c1cccs1 (stereo not drawn)	19.5% [at 2.33 µM]	–
CCS(=O)(=O)Nc1ccc(C2=NN(C(C)=O)C(c3cccs3)C2)cc1 (stereo not drawn)	7.26% [at 102 µM]	–
O=C(CN1C(=O)CCC1=O)Nc1ccc(S(=O)(=O)N2CCOCC2)cc1	7.29%	–
Cc1ccc(NC(=S)NCCc2ccc(Cl)cc2)c(C)c1	35.2% [at 102 µM]	–
CCOC(=O)C1CCN(C(=O)Cc2c(C(=O)O)[nH]c3ccccc23)CC1	16% [at 2.33 µM]	–
COc1cccc(C2=CC(=O)C[C@H](c3ccc(OC)c(OC)c3)C2)c1	-2.09% [at 2.33 µM]	–
CCOc1ccccc1NC(=O)COc1ccc(S(=O)(=O)N2CCCC2)cc1	32.9% [at 102 µM]	–
Cc1ccc(NC(=O)c2sc3nc(N)c(C#N)cc3c2N)cc1	–	7.94 µM (active)
COc1ccc(OCC(=O)NNC(=O)c2cccc(C)c2)cc1	1.31% [at 102 µM]	–
COc1ccc(-c2cc3ncccc3cn2)cc1	-3.56% [at 0.501 µM]	–
CSc1cccc(NC(=O)CN2C(=O)CCc3cc(S(=O)(=O)N4CCCCC4)ccc32)c1	-38.2%	–
CCc1ccc(OC(C)C(=O)Nc2ccc(S(=O)(=O)Nc3cc(C)on3)cc2)cc1 (stereo not drawn)	-9.68% [at 102 µM]	–
Cc1ccc(CN(C(=O)c2ccccc2[N+](=O)[O-])c2ccccn2)cc1	-8.14%	–
Cc1ccccc1-n1nc(SCC(=O)O)sc1=S	–	50.1 µM (active)
COc1cc(Cl)ccc1Nc1ncc(C(=O)N2CCN(c3ccccc3OC)CC2)c2ccccc12	15.8%	–
Cc1nn(-c2nc(-c3ccccc3)cc(C(F)(F)F)n2)c(C)c1Cl	32%	–
Cc1nnc(SCC(=O)NCc2ccccc2Cl)c2nn(-c3ccccc3)c(C)c12	-24.3%	–
CCn1c(SCC(=O)Nc2ccc(S(=O)(=O)Nc3onc(C)c3C)cc2)nnc1-c1ccccc1	-43.1%	–
O=C(COC(=O)Cn1cnc2ccccc2c1=O)NCc1ccccc1Cl	–	inactive

From PubChem BioAssay AID504332 (National Center for Advancing Translational Sciences (NCATS), 2011)
